32 compounds from PubChem BioAssay AID504452 (The Scripps Research Institute Molecular Screening Center, 2011) can be followed below.

Active and inactive are the calls of the source. Cut-off read from the data, not from the text of the source: active = activation above about 85%; inactive = the rest.

The target in the test is Peroxisome proliferator-activated receptor gamma (Homo sapiens) (UniProt P37231). Nature of the test: partial agonism at human PPARgamma receptor – cell-based, luciferase reporter, luminescence, primary screen (AID 504452).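 Note: Cos-1 cells carrying PPARgamma and a response element luciferase reporter.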 Particulars: cell-based PPARg luciferase reporter, at 5 µM, stronger effect = higher value; activation (% of full agonist control): measured here: relative to full agonist control.
Chain of Peroxisome proliferator-activated receptor gamma (Homo sapiens) (P37231 whole entry, looked up): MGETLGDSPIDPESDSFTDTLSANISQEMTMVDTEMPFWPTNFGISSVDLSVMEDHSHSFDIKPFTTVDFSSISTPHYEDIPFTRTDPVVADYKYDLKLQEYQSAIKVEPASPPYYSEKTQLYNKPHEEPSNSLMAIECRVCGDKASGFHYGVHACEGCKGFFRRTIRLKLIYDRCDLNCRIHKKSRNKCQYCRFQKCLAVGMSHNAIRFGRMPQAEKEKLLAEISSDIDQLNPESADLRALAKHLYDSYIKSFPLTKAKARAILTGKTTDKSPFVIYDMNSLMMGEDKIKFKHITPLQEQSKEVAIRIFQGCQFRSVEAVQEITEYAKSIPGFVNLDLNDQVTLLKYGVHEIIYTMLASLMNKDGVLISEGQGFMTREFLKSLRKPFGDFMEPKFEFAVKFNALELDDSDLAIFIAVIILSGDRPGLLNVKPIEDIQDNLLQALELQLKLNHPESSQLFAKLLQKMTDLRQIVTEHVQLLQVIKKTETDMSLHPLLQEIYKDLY
For `O=c1c(S(=O)(=O)c2ccc(Cl)cc2)cn(Cc2ccccc2)c2ccc(F)cc12`, the activation (% of full agonist control) was 38% and the activation (% of partial agonist control) was 84.1% (inactive).
For the compound `COc1ccccc1N1C(=O)C2C(c3ccccc3F)NN(C(=O)c3ccc(C)cc3)C2C1=O` (centres undefined), the activation (% of full agonist control) turned out to be 26.8% and the activation (% of partial agonist control) is 59.4% (inactive).
Regarding `Cc1cccc(NC(=O)CN2C(=O)/C(=C3\SC(=S)N(CC4CCCO4)C3=O)c3ccccc32)c1` (centres undefined), the activation (% of full agonist control) is 43.3% and the activation (% of partial agonist control) is 95.8% (active).
Consider `O=C(CSc1nc(=O)n(CCN2CCOCC2)c2c1CCCC2)Nc1cccc([N+](=O)[O-])c1`, for which the activation (% of full agonist control) amounted to 47.7% and the activation (% of partial agonist control) was 106% (active).
The like results for `O=C(c1cccc(S(=O)(=O)Nc2ccccc2Cl)c1)N1CCN(c2ccccc2O)CC1` were, in that order, 28.5% and 63.2% (inactive).
Regarding `COc1cccc(NS(=O)(=O)c2ccc3c(c2)C2C=CCC2C(c2ccc(C(=O)O)cc2)N3)c1` (centres undefined), the activation (% of full agonist control) came to 32.7% and the activation (% of partial agonist control) was 72.4% (inactive).
The like results for `CC(Oc1ccc(F)cc1)C(=O)Nc1cc(S(=O)(=O)N2CCCCC2)ccc1N1CCOCC1` (centres undefined) were, in that order, 31.1% and 68.8% (inactive).
Regarding `O=C1C(=O)N(Cc2cccnc2)C(c2cccc(F)c2)/C1=C(/O)c1ccc2c(c1)OCO2` (centres undefined), the activation (% of partial agonist control) was 77.9% (inactive) and the activation (% of full agonist control) worked out at 35.2%.
The corresponding values for `COc1ccc(CN2CCN(Cc3ccc(C)cc3)C(CCO)C2)cc1OC` (centres undefined) are 74.6% (inactive) and 33.7%.
The corresponding values for `O=C(C1=C(O)C(=O)N(CCN2CCOCC2)C1c1ccc(Cl)cc1)c1cc2ccccc2o1` (centres undefined) are 82.6% (inactive) and 37.3%.
The like results for `COc1ccc(-n2c3c(cc(C(=O)NNc4ccccc4C)c2=O)C(=O)CC(C)(C)C3)cc1` were, in that order, 72.5% (inactive) and 32.7%.
Turning to `NC(=O)C1CCCN(Cc2c(C(=O)N3CCc4ccccc4C3)nc3ccc(Cl)cn23)C1` (centres undefined), the activation (% of full agonist control) is 30.2% and the activation (% of partial agonist control) was 66.9% (inactive).
For `COc1ccc2c(c1)c(=O)c(C(=O)c1ccc(Cl)cc1)cn2CC(=O)Nc1ccc(F)cc1`, the activation (% of full agonist control) is 32% and the activation (% of partial agonist control) was 70.9% (inactive).
The like results for `Cc1cccc(NC(=O)CN2C(=O)N/C(=C/c3ccc(-c4cccc(C(=O)O)c4C)o3)C2=O)c1` were, in that order, 34.1% and 75.5% (inactive).
For `O=C(NCc1ccccc1F)C(=O)NCC1CCCN1S(=O)(=O)c1ccccc1` (centres undefined), the activation (% of full agonist control) turned out to be 16.1% and the activation (% of partial agonist control) is 35.6% (inactive).
The like results for `Cc1ccc2cc(CN(Cc3ccccc3)Cc3nnnn3C3CCCC3)c(=O)[nH]c2c1` were, in that order, 39.2% and 86.8% (active).
With `CC(=O)c1ccc(N2CCN(C(=O)C3CCCN(S(=O)(=O)c4cnc[nH]4)C3)CC2)cc1` (centres undefined), the activation (% of partial agonist control) was 55.5% (inactive) and the activation (% of full agonist control) was found to be 25.1%.
Consider `COc1cc(/C=C(\NC(=O)c2ccccc2)C(=O)NC(C(=O)O)c2ccccc2)cc(OC)c1OC` (centres undefined), for which the activation (% of partial agonist control) is 88% (active) and the activation (% of full agonist control) was 39.8%.
As to `Cc1cc(N2C(=O)C(O)=C(C(=O)c3ccco3)C2c2cccc(Cl)c2)no1` (centres undefined), the activation (% of full agonist control) was determined as 25.2% and the activation (% of partial agonist control) is 55.9% (inactive).
`CN1C(=O)COc2ccc(C(=O)c3oc4ccccc4c3-c3cnc4c(c3)COc3ccccc3-4)cc21`: the activation (% of partial agonist control) is 18.3% (inactive) and the activation (% of full agonist control) is 8.28%.
With `O=C(NCCc1c[nH]c2ccccc12)N[C@@H](Cc1ccccc1)C(=O)O`, the activation (% of partial agonist control) was 73.7% (inactive) and the activation (% of full agonist control) came out at 33.3%.
For the compound `O=C(Cc1cccs1)N1CCCC(c2nc3c(nnn3Cc3ccc(F)cc3)c(=O)[nH]2)C1` (centres undefined), the activation (% of partial agonist control) was 72.5% (inactive) and the activation (% of full agonist control) was found to be 32.7%.
Consider `Cc1cc(N2C(=O)C(O)=C(C(=O)c3ccco3)C2c2cccc(Oc3ccccc3)c2)no1` (centres undefined), for which the activation (% of full agonist control) came to 32.2% and the activation (% of partial agonist control) was 71.3% (inactive).
On to `O=C1C(=O)N(CCCn2ccnc2)C(c2ccc(Cl)cc2)/C1=C(\O)c1ccc2c(c1)OCCO2` (centres undefined), for which the activation (% of full agonist control) was 41.5% and the activation (% of partial agonist control) was 91.9% (active).
The corresponding values for `CCn1cnc2c1c(=O)n(Cc1cccc([N+](=O)[O-])c1)c(=O)n2Cc1ccccc1` are 64.1% and 142% (active).
Consider `Cc1ccc(-c2nnc(Nc3ccc(O)cc3)c3ccccc23)cc1S(=O)(=O)NCCO`, for which the activation (% of partial agonist control) was 91% (active) and the activation (% of full agonist control) worked out at 41.1%.
For the compound `O=C(COc1coc(CN2CCc3ccccc3C2)cc1=O)Nc1ccc(F)cc1F`, the activation (% of partial agonist control) was 98.2% (active) and the activation (% of full agonist control) amounted to 44.3%.
The like results for `COc1ccc(CN(C)C(=O)[C@H](Cc2ccccc2)NC(=O)c2ccco2)c(OC)c1` were, in that order, 72.7% (inactive) and 32.8%.
In the case of `COc1ccc(N(CC(=O)N2c3ccccc3CC2C)S(=O)(=O)c2c(C)nn(C)c2C)cc1` (centres undefined), the activation (% of full agonist control) is 32.3% and the activation (% of partial agonist control) was 71.5% (inactive).
Turning to `S=C(NCCc1ccccc1)N1CCn2cccc2C1c1ccncc1` (centres undefined), the activation (% of full agonist control) is 44.2% and the activation (% of partial agonist control) was 97.9% (active).
As to `O=C(O)c1ccc(N2C(=O)CC(SC(=Nc3ccccc3)Nc3ccccc3)C2=O)cc1` (centres undefined), the activation (% of partial agonist control) is 84.7% (inactive) and the activation (% of full agonist control) is 38.3%.
On to `O=C(C1=C(O)C(=O)N(c2nc3ccc(Cl)cc3s2)C1c1ccco1)c1ccco1` (centres undefined), for which the activation (% of partial agonist control) was 93.2% (active) and the activation (% of full agonist control) amounted to 42.1%.
